Source: PMC5540273 (PLoS ONE, 2017)

Legend:
Settings in all cases: concentration: 1 μM, replicates: in singlicate; n = 1
[1] = system: T1, MEK5
T1 construct: gene MAP2K5

[2] = system: T2, MEK6
T2 construct: gene MAP2K6

[3] = system: MELK
[4] = system: MERTK
[5] = system: MET
[6] = system: T3, MINK
T3 construct: gene MINK1

[7] = system: MKK7
[8] = system: MKNK1
[9] = system: MKNK2
[10] = system: T4, MLCK
T4 construct: gene MYLK3

[11] = system: T5, MLK1
T5 construct: gene MAP3K9

[12] = system: MLK2
[13] = system: MLK3
[14] = system: MRCKA
[15] = system: T6, MRCKB
T6 construct: gene CDC42BPB

[16] = system: MST1R
[17] = system: T7, MST1
T7 construct: gene STK4

[18] = system: T8, MST2
T8 construct: gene STK3

[19] = system: T9, MST3
T9 construct: gene STK24

[20] = system: MST4
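Further: KINOMEscan kinase panel screen.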

SMILES | %Inh [1] [%] | %Inh [2] [%] | %Inh [3] [%] | %Inh [4] [%] | %Inh [5] [%] | %Inh [6] [%] | %Inh [7] [%] | %Inh [8] [%] | %Inh [9] [%] | %Inh [10] [%] | %Inh [11] [%] | %Inh [12] [%] | %Inh [13] [%] | %Inh [14] [%] | %Inh [15] [%] | %Inh [16] [%] | %Inh [17] [%] | %Inh [18] [%] | %Inh [19] [%] | %Inh [20] [%]
Cc1cc(-c2ccnc(Nc3cccc(C#N)c3)n2)cc(C)c1O [GSK1440913] | 23 | 35 | 0 | 42 | 38 | 52 | 36 | 2 | 2 | 77 | 66 | 0 | 36 | 5 | 0 | 0 | 0 | 9 | 6 | 9
Fc1cc(Cl)ccc1Nc1ccnc2cc(-c3ccc(CN4CCSCC4)o3)ccc12 [GW560106] | 99.8 | 0 | 0 | 40 | 28 | 63 | 0 | 1 | 45 | 5 | 14 | 0 | 13 | 0 | 4 | 31 | 30 | 0 | 0 | 0
CN(c1ccc(F)c(NC(=O)c2cccc(OC(C)(C)C#N)c2Cl)c1)c1ccc2nc(NC(=O)C3CC3)sc2n1 | 99.8 | 0 | 0 | 30 | 24 | 54 | 39 | 0 | 22 | 0 | 0 | 4 | 0 | 0 | 0 | 5 | 0 | 0 | 0 | 0
Cl.N#CCc1ccc(Nc2nccc(Nc3ccc(Oc4ccccc4)cc3)n2)cc1 [GW639905] | 99.9 | 0 | 0 | 0 | 0 | 0 | 0 | 0 | 33 | 0 | 0 | 0 | 0 | 6 | 0 | 2 | 20 | 0 | 0 | 0
Cc1cccc(Nc2nc(N[C@H]3CCCC[C@H]3N)ncc2C(N)=O)c1.Cl [GSK986310] | 98.4 | 5 | 0 | 64 | 0 | 73 | 0 | 0 | 17 | 13 | 85 | 40 | 76 | 13 | 0 | 44 | 34 | 0 | 52 | 34
CC(=O)Nc1cn2nc(Oc3cccc(NC(=O)c4cccc(C(F)(F)F)c4)c3)ccc2n1 | 93.3 | 5 | 20 | 73 | 16 | 22 | 0 | 0 | 0 | 0 | 2 | 23 | 6 | 7 | 0 | 0 | 27 | 0 | 1 | 0
CC(C)c1nc(-c2ccc(F)c(NS(=O)(=O)c3c(F)cccc3F)c2)c(-c2ccnc(Nc3ccc(N4CCOCC4)nc3)n2)s1 [GSK1804250] | 100 | 22 | 45 | 54 | 70 | 26 | 15 | 21 | 11 | 0 | 52 | 8 | 52 | 4 | 0 | 46 | 17 | 3 | 23 | 23
CCNC(=O)/C=C/c1n[nH]c2cc(Sc3ccccc3C(=O)NC)ccc12 | 45 | 0 | 7 | 20 | 13 | 56 | 0 | 0 | 1 | 0 | 7 | 7 | 0 | 0 | 48 | 8 | 0 | 0 | 30 | 0
c1ccc(Oc2ccc(Nc3ccnc4cc(-c5ccc(CN6CCCCC6)o5)ccc34)cc2)nc1 [GW567143] | 100 | 0 | 0 | 50 | 11 | 25 | 0 | 7 | 37 | 0 | 2 | 14 | 0 | 13 | 0 | 29 | 20 | 0 | 4 | 0
CN1CCN(Cc2ccc(NC(=O)Nc3ccc(N(C)c4ccnc(Nc5ccc(CS(C)(=O)=O)cc5)n4)cc3)cc2)CC1.Cl [GW827654] | 99.1 | 0 | 32 | 72 | 67 | 95.6 | 0 | 96.7 | 100 | 26 | 14 | 24 | 0 | 15 | 30 | 92.7 | 61 | 99 | 68 | 83
